Test results reported in PubChem BioAssay AID1878 (Sanford-Burnham Center for Chemical Genomics, 2009).
About 200 (20%) of roughly 1,000 compounds were called active. These entries were drawn from the full list. Entries with a potency or affinity are not part of this list. Unmarked numbers belong to inactive results. Cut-off read from the data, not from the text of the source: active = inhibition above about 55%; inactive = the rest.

molecular target: Dual specificity protein phosphatase 3 (Homo sapiens) (UniProt P51452); test: VHR1 phosphatase inhibitors, biochemical (AID 1878); details: recombinant VHR phosphatase, fluorogenic substrate; at 13.3 µM; stronger effect = higher value
Sequence (P51452 whole entry, looked up): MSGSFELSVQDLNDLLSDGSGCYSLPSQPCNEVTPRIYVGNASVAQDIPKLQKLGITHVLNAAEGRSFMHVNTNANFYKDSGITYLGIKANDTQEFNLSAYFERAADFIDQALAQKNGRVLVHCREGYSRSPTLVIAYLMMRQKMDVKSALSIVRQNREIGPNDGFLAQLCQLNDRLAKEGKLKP

| Compound | inhibition |
| --- | --- |
| COc1ccc2nc(C)cc(SCC(=O)N/N=C/c3c(OC)ccc4ccccc34)c2c1 | 92% (active) |
| COc1cc(N=Cc2c(CO)cnc(C)c2O)cc(OC)c1OC | -8.3% |
| COc1ccc(S(=O)(=O)N2CCCC(C(=O)NCC3CCCO3)C2)cc1C (configuration not stated) | -4.1% |
| COc1cccc(C2c3[nH]c4ccccc4c3C[C@H]3C(=O)N(CCCOC(C)C)CC(=O)N23)c1 (some centres not stated) | 10.9% |
| CCOCCCNC(=O)C1CC(=O)N(CCc2ccccc2)C1 (configuration not stated) | 15% |
| CC1CCCCN1CCCNC(=O)CN1C(=O)c2cccnc2Oc2ccc(Cl)cc21 (configuration not stated) | -4.5% |
| O=C(O)CCC(=O)N1N=C(c2ccccc2)CC1c1ccc(Br)cc1 (configuration not stated) | -7.5% |
| Cc1ccc(N(C(=O)c2snc(C(N)=O)c2N)C(CC(C)C)C(=O)NC2CCCC2)cc1 (configuration not stated) | 0.9% |
| O=S(=O)(Nc1ccc(Cl)cc1)c1ccc(N2CCOCC2)c(NC(=S)NCCN2CCOCC2)c1 | 57.1% (active) |
| Oc1ccccc1/C=N/Nc1cc(N2CCCC2)nc(N2CCCC2)n1 | -15.5% |
| O=C(CSc1nc2ccccc2n1CCc1ccccc1)c1ccc(O)c(O)c1 | 98.7% (active) |
| CC(C)(C)c1cc(=O)n2[nH]c(N)nc2n1 | -15.2% |
| COc1cc2c(cc1OC)-c1cc(Nc3cccc(F)c3)nc(=O)n1CC2 | 14.3% |
| O=C(C1CC1)N1N=C(c2cccc(Br)c2)CC1(O)C(F)(F)F (configuration not stated) | 2.7% |
| O=C(NCc1c(O)ccc2ccccc12)c1ccccc1 | 2.1% |
| CC(C)=C(NC(=O)c1ccccc1)C(=O)NCCc1nc2ccccc2[nH]1 | 26.9% |
| CC1=C(C(=O)OCC2CCCCC2)C(c2ccc(F)cc2)NC(=O)N1 (configuration not stated) | -8.4% |
| CCn1c(SCC(=O)Nc2ccc(-c3nc4ccc(C)cc4s3)cc2)nnc1-c1ccccc1 | 88.3% (active) |
| CC(Oc1ccc2ccc(=O)oc2c1)C(=O)NC1CC(C)(C)NC(C)(C)C1 (configuration not stated) | -2.5% |
| COc1ccccc1CCNC(=O)c1cc(-c2ccncc2)nc2ccc(Br)cc12 | 70.1% (active) |
| Fc1ccccc1/C=N/n1c(C2CCCCC2)n[nH]c1=S | 7.2% |
| CC1=C(C(=O)Nc2cccc(C(=O)N3CCC(C(N)=O)CC3)c2)SCCO1 | 4.8% |
| CN(C)N1C(N)=C(C#N)C(c2cccc(Cl)c2)C2=C1CCCC2=O (configuration not stated) | 0.6% |

| Compound | inhibition |
| --- | --- |
| COc1ccc(C(=O)N2CCN(CCNC(=O)C(=O)Nc3ccc(Br)cc3)CC2)cc1 | 1.9% |
| CC1CC(C)CN(CCCNC(=O)Cn2cccc2C(=O)c2ccccc2)C1 (configuration not stated) | -12.8% |
| O=C(Nc1cccc(Cl)c1)OCCOc1ccccc1 | -0.9% |
| O=S(=O)(c1cc(Cl)ccc1Cl)N1CCc2ccccc21 | -1.3% |
| Cc1ccc(NC(=O)CNC(=O)N2CC(=O)Nc3ccccc32)cc1F | 15.4% |
| COc1ccc(Br)cc1/C=N/n1nnnc1N | 5.9% |
| CC(C)/C=C/CN1CCCC(N2CCN(c3cccc(Cl)c3)CC2)C1 (configuration not stated) | -15% |
| COc1ccc(C(CC(=O)Nc2ncccc2C)N2Cc3ccccc3C2=O)cc1 (configuration not stated) | -9.5% |
| C/C(=N\NC(=O)c1nnn(-c2nonc2N)c1C)c1ccc(OCc2ccccc2)cc1 | 8.6% |
| CC(C)c1nn2c(=O)cc(COc3cccc(NC(=O)c4ccco4)c3)nc2s1 | 10.3% |
| CCOc1cc2[nH]c(=S)n(Cc3ccc(C(=O)NCCN(CC)CC)cc3)c(=O)c2cc1OCC | -9.2% |
| CNS(=O)(=O)c1cn(CC(=O)NCc2ccc(N(C)C)cc2)cc1S(=O)(=O)NC | 5.7% |
| O=C(N/N=C/c1cccnc1)c1cccc(NC(=O)c2ccc(Cl)cc2)c1 | 92.9% (active) |
| O=C(NC(=S)Nc1ccc(CN2CCCCC2)cc1)c1cccc(OCc2ccccc2)c1 | -29.4% |
| CC1=C(C(=O)OCc2ccccc2)C(c2ccc([N+](=O)[O-])cc2)NC(=O)N1C (configuration not stated) | 2.8% |
| CN1C(=O)CN=C(c2ccc(Cl)cc2)c2cc(Cl)ccc21 | 16% |
| Cc1ccccc1S(=O)(=O)Cc1ccc(C(=O)NCCCN2CCCC2)o1 | -7.1% |
| COc1cc(CN2CCN(CC3CC3)CC2CCO)cc(OC)c1 (configuration not stated) | -3.6% |
| O=C(NC1CC2CCCC(C1)N2)c1ccccc1 (configuration not stated) | -12.1% |
| CC#CC#Cc1cccc(=O)o1 | 42.9% |
| COc1cccc(CNC(=O)C2CCN(c3nn4c(=O)cc(C)nc4s3)CC2)c1 | -8.6% |
| O=C1CCCN1CCC(=O)N1CCCC(CO)(Cc2ccccc2)C1 (configuration not stated) | 26.9% |
| Cc1cc(OCC(=O)Nc2ccc(N3CCN(C(=O)c4ccco4)CC3)cc2)cc(C)c1Cl | 94.6% (active) |

| Compound | inhibition |
| --- | --- |
| Cc1cc2nc3s/c(=C/c4ccc(-c5ccccc5C(=O)O)o4)c(=O)n3c2cc1C | 74.7% (active) |
| CC(C(=O)O)N1C(=O)/C(=C/C=C/c2ccco2)SC1=S (configuration not stated) | 97.9% (active) |
| O=C(N/N=C/c1cc(Br)cc([N+](=O)[O-])c1O)c1ccc(NC(=O)c2ccc(F)cc2)cc1 | 95.6% (active) |
| Cc1ccccc1-c1nc(CS(=O)(=O)CC(=O)NCCCN2CC(C)CC(C)C2)c(C)o1 (configuration not stated) | 28.9% |
| CCc1nn(CC(=O)N2CCN(c3cc(C)ccc3C)CC2)c(=O)c2cc3occc3n12 | 4.7% |
| Cc1ccc(NC(=O)CCS(=O)(=O)c2ccc3c(c2)NC(=O)C(C)S3)nc1 (configuration not stated) | -1.8% |
| NC(=O)C(c1ccc(F)cc1)c1ccc(C(=O)c2ccccc2)cc1 (configuration not stated) | 18.3% |
| CCOC(=O)C1(Cc2ccccc2)CCCN(C(=O)c2ccc(-n3ccnc3)cc2)C1 (configuration not stated) | -9.5% |
| CS(=O)(=O)/C(C#N)=C/c1cccn1S(=O)(=O)c1ccccc1 | -10.1% |
| CCCN1CCN(CCCNC(=O)c2ccc(CS(=O)c3ccccc3C)o2)CC1 (configuration not stated) | 1.2% |
| COc1cc(/C=C2/C(=O)NN(c3ccc(Cl)cc3)C2=O)cc(OC)c1O | 17.9% |
| COc1ccc(/C=C2\N=C(C)OC2=O)cc1OC | -5.7% |
| COCCNC(=O)Cn1nc(-c2ccc(C)cc2)c2ccccc2c1=O | 2.6% |
| CCOC(=O)NN=C1CCC(c2ccccc2)CC1 (configuration not stated) | -4.2% |
| O=C(O)CCN1C(=O)/C(=C2\C(=O)N(Cc3ccc(F)cc3)c3ccccc32)SC1=S | 92.9% (active) |
| O=S(=O)(NC(=NCc1ccccc1)c1ccccc1)c1ccccc1 | -7.7% |
| COc1ccccc1NS(=O)(=O)c1ccc2oc(SC)nc2c1 | -3.1% |
| CC1CCN(CCc2nc3cc(NC(=O)C(C)C)ccc3n2C)CC1 | 9.3% |
| CN(C)c1ccc(N2C(=NC(=O)C3CCCO3)SC3CS(=O)(=O)CC32)cc1 (configuration not stated) | 10.7% |
| COc1cccc(C(N)=O)c1OC(=O)Cc1ccccc1F | -0.1% |
| Cc1ccc(S(=O)(=O)N2CCCCC2)c2nsnc12 | -2% |
| CCC(CO)(CO)N(CC(=O)Nc1ccc(OC)cc1)CC(=O)Nc1ccc(OC)cc1 | 5.4% |
| CC(C)[C@H](NC(=O)C1CCN(S(=O)(=O)c2ccccc2)CC1)C(=O)NCc1ccccc1 | 12.2% |

| Compound | inhibition |
| --- | --- |
| N#CC(c1cccnc1)N1CCOCC1 (configuration not stated) | 5.3% |
| CN1C(C)(C)CC(NC(=O)c2ccco2)CC1(C)C | -4.7% |
| CC1(C)CC(NS(=O)(=O)c2ccc(C(C)(C)C)cc2)CC(C)(C)N1 | 6.7% |
| COc1ccc(NC(=O)c2cn(CCC#N)nc2-c2ccc(OC)c(OC)c2)cc1 | -8.4% |
| Cc1ccc(NC(=O)CCNC(=O)c2ccccc2Cl)nc1 | 1.9% |
| O=C(O)c1ccc(Nc2nc(-c3ccc([N+](=O)[O-])cc3)nc3ccccc23)cc1 | 97.6% (active) |
| CN(CCO)c1nc(N)c2c(N)nc3c(c2c1C#N)CC(=O)N3C1CCCC1 | 2.2% |
| Cc1ccc(CC(=O)NC2CCN(C)CC2)cc1 | 21.9% |
| O=c1oc(-c2ccccc2Cl)nc2ccsc12 | 5.6% |
| CC(=O)c1ccc(S(=O)(=O)Nc2ccc(N3CCOCC3)cc2)cc1 | -2% |
| CCC(=O)N1CCc2cc(S(=O)(=O)CCC(=O)NCc3ccc(OC)cc3)ccc21 | 20% |
| Cc1cc(=O)oc2cc(OC(C)C(=O)NCCc3ccc(S(N)(=O)=O)cc3)ccc12 (configuration not stated) | -4.7% |
| COc1cc(NC(=O)c2noc(C)c2[N+](=O)[O-])c(OC)cc1Cl | -2.3% |
| CN(C)CCN(Cc1ccccc1)C(=O)C1CCN(c2ncnc3c2nc2n3CCCCC2)CC1 | -3.7% |
| O=c1c2c3nc4ccccc4nc3n(-c3ccc4c(c3)OCCO4)c2ncn1C1CCCC1 | 96.5% (active) |
| CC(C)CCN1CCC(n2nccc2NC(=O)C2CCOC2)CC1 (configuration not stated) | -5.2% |
| Cc1ccc(NC(=O)NC(=O)CN2CCN(c3ccc(O)cc3)CC2)c(C)c1 | -13.5% |
| O=C1CCCN1CCCNC(=S)Nc1ccc(F)cc1 | 48.6% |
| COc1ccc(CCC(=O)NCCc2cnc[nH]2)cc1 | -0.5% |
| OC(CN1CCC(Cc2ccccc2)CC1)c1ccccc1 (configuration not stated) | 3.5% |
| CC(=O)c1ccc(NC(=O)CSc2nc(C)cc(C)c2C(N)=O)cc1 | -9.9% |
| Cc1ccc2nc(NC(=O)CCCc3nc4ccccc4s3)sc2c1 | -0.6% |
| COc1ccc(S(=O)(=O)NCC2CCCN(Cc3cn(C)nc3C)C2)cc1 (configuration not stated) | 0.5% |
